Consider eight compounds from PubChem BioAssay (NCI).

This is part of a sample that, as a whole, favours compounds with a hit. Of some 83,000 tested, about 20% had one in any assay.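 Values shown are percent growth following 48 h exposure of cells in 96-well plates to a single concentration of compound; below 10 was considered active.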 Values without a mark were called inactive. Active and inactive are the calls of the source.

Some test systems named below: SK-MEL-2 melanoma; EKVX NSCLC; SN12C renal; UO-31 renal; TK-10 renal; ACHN renal; CAKI-1 renal; A498 renal; CCRF-CEM leukemia; MOLT-4 leukemia; SR leukemia; RPMI-8226 leukemia; OVCAR-8 ovarian; OVCAR-5 ovarian; OVCAR-4 ovarian; SK-OV-3 ovarian; IGROV1 ovarian; OVCAR-3 ovarian; HS 578T breast; NCI/ADR-RES ovarian.
Holding throughout (test): NCI-60 one-dose screen, 48 h (100 = growth as untreated, 0 = no growth, -100 = all killed)
Common to all, as to details: 10 µM unless noted

In the case of `CCOC(=O)C#Cc1c(C(=O)OCC)nnn1Cc1ccc([N+](=O)[O-])cc1`, the growth in the experiment on SK-MEL-2 melanoma is 109%; in the experiment with EKVX NSCLC, 106%; in the experiment with SN12C renal it was 58.6%; in the experiment on UO-31 renal it was 4.18% (active); in the experiment with TK-10 renal, -10.9% (active); with ACHN renal, -53.6% (active). The growth in the experiment with CAKI-1 renal was -52% (active); with A498 renal, 107%; in the experiment on CCRF-CEM leukemia, -21.3% (active); with MOLT-4 leukemia, 14.9%; in the experiment on SR leukemia, -10.7% (active); in the experiment on RPMI-8226 leukemia, 11.4%. For the same compound, the growth was 63.3% in the experiment with OVCAR-8 ovarian; 97.3% with OVCAR-5 ovarian; 51.2% in the experiment on OVCAR-4 ovarian; 105% in the experiment on SK-OV-3 ovarian; 89.6% in the experiment on IGROV1 ovarian; 7.55% (active) with OVCAR-3 ovarian. Further, the results for the growth in the experiment on HS 578T breast and in the experiment on NCI/ADR-RES ovarian were 91.2% and 96.3%, respectively.
For the compound `O=C(CN1C(=O)NC2NC(=O)NC21)N/N=C/c1ccccc1[N+](=O)[O-]` (stereo not given), the growth with SK-MEL-2 melanoma was 114%; in the experiment with EKVX NSCLC, 103%; in the experiment on SN12C renal, 105%; with UO-31 renal, 87.8%; in the experiment on TK-10 renal, 116%; in the experiment on ACHN renal it was 103%. The growth in the experiment with CAKI-1 renal is 90.1%; with A498 renal, 104%; in the experiment with CCRF-CEM leukemia, 107%; with MOLT-4 leukemia, 103%; in the experiment with SR leukemia, 110%; in the experiment with RPMI-8226 leukemia, 109%. Further, the growth with OVCAR-8 ovarian was 104%; in the experiment with OVCAR-5 ovarian, 108%; with OVCAR-4 ovarian, 99.6%; with SK-OV-3 ovarian, 104%; in the experiment with IGROV1 ovarian, 107%; in the experiment on OVCAR-3 ovarian, 123%. Further, the growth with HS 578T breast was 107%; in the experiment on NCI/ADR-RES ovarian it was 105%.
As to `CCOC(=O)C1=C(c2ccccc2)N=C2SC=C(c3ccc(Cl)cc3)N2C1c1ccc(Br)cc1` (stereo not given), the growth in the experiment on SK-MEL-2 melanoma was 96.4%; with EKVX NSCLC, 73.9%; with SN12C renal, 84.5%; with UO-31 renal it was 73.2%; in the experiment with TK-10 renal, 103%; with ACHN renal, 87.3%. In addition, the growth was 61.3% with CAKI-1 renal; 46.7% in the experiment on A498 renal; 78.4% with CCRF-CEM leukemia; 39% in the experiment with MOLT-4 leukemia; 74.2% in the experiment with SR leukemia; 61.8% in the experiment on RPMI-8226 leukemia. Besides, the growth is 80.3% in the experiment on OVCAR-8 ovarian; 94.9% with OVCAR-5 ovarian; 50.5% in the experiment on OVCAR-4 ovarian; 82.5% with SK-OV-3 ovarian; 74.5% with IGROV1 ovarian; 67.4% in the experiment on OVCAR-3 ovarian. For the same compound, the growth is 77.9% in the experiment with HS 578T breast and 83% in the experiment with NCI/ADR-RES ovarian.
`Nc1c(C(=O)Nc2ccccc2C(F)(F)F)sc2nc3c(cc12)CCC3`: the growth in the experiment with SK-MEL-2 melanoma is 102%; in the experiment on EKVX NSCLC, 97.1%; in the experiment with SN12C renal it was 101%; in the experiment on UO-31 renal it was 98%; in the experiment with TK-10 renal, 89.9%; in the experiment with ACHN renal it was 99.6%. The growth is 101% in the experiment on CAKI-1 renal; 95.1% with A498 renal; 101% in the experiment on CCRF-CEM leukemia; 88.1% in the experiment on MOLT-4 leukemia; 86.6% in the experiment on SR leukemia; 110% in the experiment on RPMI-8226 leukemia. For the same compound, the growth is 100% with OVCAR-8 ovarian; 103% with OVCAR-5 ovarian; 101% in the experiment with OVCAR-4 ovarian; 87.7% in the experiment with SK-OV-3 ovarian; 105% in the experiment on IGROV1 ovarian; 113% in the experiment with OVCAR-3 ovarian. Further, the growth in the experiment on HS 578T breast was 95.1%; in the experiment with NCI/ADR-RES ovarian, 101%.
Regarding `O=C(O)CCN1C(=O)/C(=C/C(Cl)=C/c2ccccc2)SC1=S`, the growth was 43.7% in the experiment on SK-MEL-2 melanoma; 39.1% with EKVX NSCLC; 11.9% in the experiment on SN12C renal; 35.8% in the experiment on UO-31 renal; 49.7% with TK-10 renal; -65.3% (active) in the experiment with ACHN renal. Further, the growth was 23.8% with CAKI-1 renal; 43.5% in the experiment on A498 renal; 1.73% (active) with CCRF-CEM leukemia; 10.6% in the experiment on MOLT-4 leukemia; 6.86% (active) in the experiment on SR leukemia; -8.3% (active) with RPMI-8226 leukemia. Also, the growth was 22.8% with OVCAR-8 ovarian; 57.8% with OVCAR-5 ovarian; 28.7% in the experiment on OVCAR-4 ovarian; 94% in the experiment with SK-OV-3 ovarian; 22.6% in the experiment with IGROV1 ovarian; 2.92% (active) in the experiment with OVCAR-3 ovarian. The growth is 33.8% in the experiment on HS 578T breast and 11.3% in the experiment with NCI/ADR-RES ovarian.
With `O=c1[nH]c(Cc2nc3ccccc3s2)nc2cc(Br)ccc12`, the growth is 57.5% in the experiment with SK-MEL-2 melanoma; 87.5% with EKVX NSCLC; 81.3% with SN12C renal; 37.3% in the experiment on UO-31 renal; 94.3% with TK-10 renal; 35.9% in the experiment on ACHN renal. In addition, the growth in the experiment with CAKI-1 renal was 58.7%; with A498 renal, 95.7%; in the experiment with CCRF-CEM leukemia, 56.2%; with MOLT-4 leukemia, 59%; in the experiment with SR leukemia it was 75.4%; in the experiment on RPMI-8226 leukemia it was 66.7%. Moreover, the growth in the experiment with OVCAR-8 ovarian was 70.8%; in the experiment with OVCAR-5 ovarian it was 66.5%; with OVCAR-4 ovarian, 92.4%; with SK-OV-3 ovarian it was 78.8%; in the experiment on IGROV1 ovarian, 73.9%; with OVCAR-3 ovarian, 86.4%. In addition, the growth with HS 578T breast is 84.2%; with NCI/ADR-RES ovarian, 72.8%.
Consider `Cc1ccc(C)n1-c1ccccc1-n1c(C)ccc1C`, for which the growth with SK-MEL-2 melanoma was 108%; in the experiment with EKVX NSCLC it was 92.5%; with SN12C renal, 93.5%; with UO-31 renal, 98.1%; in the experiment with TK-10 renal, 128%; in the experiment on ACHN renal it was 102%. In addition, the growth was 71.7% in the experiment with CAKI-1 renal; 97.9% in the experiment on A498 renal; 124% with CCRF-CEM leukemia; 78.7% in the experiment with MOLT-4 leukemia; 93.2% with SR leukemia; 148% in the experiment on RPMI-8226 leukemia. Besides, the growth with OVCAR-8 ovarian is 102%; with OVCAR-5 ovarian it was 118%; in the experiment on OVCAR-4 ovarian, 105%; in the experiment with SK-OV-3 ovarian, 109%; with IGROV1 ovarian it was 92.9%; in the experiment on OVCAR-3 ovarian, 120%. Also, the growth in the experiment with HS 578T breast was 117%; in the experiment on NCI/ADR-RES ovarian it was 116%.
In the case of `C#CCOc1cccc(Nc2ncnc3cc(NC(=O)C=C)ccc23)c1`, the growth in the experiment on SK-MEL-2 melanoma was 25.3%; in the experiment on EKVX NSCLC, 32.5%; in the experiment on SN12C renal it was 13.2%; with UO-31 renal it was 16.8%; with TK-10 renal, -12.6% (active); in the experiment with ACHN renal, 17.2%. Besides, the growth is 16% in the experiment on CAKI-1 renal; 26.8% with A498 renal; 2.9% (active) with CCRF-CEM leukemia; 7.88% (active) in the experiment on MOLT-4 leukemia; 13% in the experiment with SR leukemia; 13.3% with RPMI-8226 leukemia. Also, the growth in the experiment with OVCAR-8 ovarian is 4.37% (active); with OVCAR-5 ovarian, 54.3%; with OVCAR-4 ovarian it was 45.5%; with SK-OV-3 ovarian, 29.6%; in the experiment on IGROV1 ovarian it was 6.96% (active); with OVCAR-3 ovarian, 6.09% (active). Also, the figures for the growth in the experiment on HS 578T breast and with NCI/ADR-RES ovarian were 18.2% and 14.9%, respectively.
